Drawing on PubChem BioAssay AID651610 (Broad Institute, 2012), this text covers inhibition for 59 molecules.

In all, about 360,000 compounds went through this assay and about 3,900 (1.1%) were called active. The entries come from a sample that favours actives as a whole. Values without a mark were called inactive.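 The calls were made as follows: active = mean replicate inhibition score of at least 50 and every replicate individually at or above 50; inconclusive = only one of the two criteria met; inactive = mean below 50 and not all replicates reaching 50.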

A short description of this assay: blockers of JRFL envelope-mediated fusion – HeLa-JRFL effector, CEM21 target cells, luciferase, primary screen (AID 651610).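 Also: 0% = plate neutral controls and 100% = maraviroc near 300 nM.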 The note with it: HeLa-JRFL Env/CEM21 cell fusion, stronger effect = higher value; at 16.7 µM unless noted.
As to `CN(C)c1ccnc(Nc2ccc(F)cc2)c1C#N`, the inhibition (commonly the change of the read-out against control, counted positive when it falls) is 2.55% [at 12.3 µM].

Consider `O=C(CN1C(=O)c2ccccc2S1(=O)=O)N1CCc2ccccc21`, for which the inhibition was 63.8% [at 12.3 µM] (active).

Regarding `C[C@H](CO)N1C[C@H](C)[C@@H](CN(C)Cc2ccncc2)Oc2ccc(NC(=O)Nc3ccccc3)cc2C1=O`, the inhibition was 4.38%.

With `Cc1cc(C)cc(OCC(=O)Nc2ccc(S(=O)(=O)Nc3ccccn3)cc2)c1`, the inhibition was 19.9% [at 12.3 µM].

Take `COc1ccc2cc(-c3[nH]ncc3CNCCn3nc(C)cc3C)ccc2c1`: the inhibition is -11.4% [at 12.3 µM].

In the case of `CCN1C(=O)[C@H]2[C@@H](c3ccc(C)cc3)N3C(=O)N(c4cccc(Br)c4)C(=O)[C@@]3(CC)[C@H]2C1=O`, the inhibition was 82.7% [at 12.3 µM] (active).

Turning to `N#C[C@@H]1[C@@H](c2ccc(-c3ccccc3F)cc2)[C@@H](CO)N1C(=O)c1ccccn1`, the inhibition was 16.4%.

As for `CC(C)NC(=O)N(C)C[C@@H]1Oc2ncc(C#Cc3ccncc3)cc2C(=O)N([C@@H](C)CO)C[C@@H]1C`, the inhibition is -8.31%.

Turning to `O=C(C[C@H]1CC[C@H]2[C@@H](COC[C@@H](O)CN2Cc2nccs2)O1)NCc1ccccc1Cl`, the inhibition was 6.96%.

`CCc1ccc(CN(C)Cc2nc(Cc3ccccc3)no2)nc1`: the inhibition was 9.8% [at 12.3 µM].

As to `C[C@@H]1CN([C@@H](C)CO)C(=O)c2cc(C#CC3CCCCC3)cnc2O[C@H]1CN(C)C(=O)Cc1ccccn1`, the inhibition is -1.78%.

For the molecule `COc1ccc2cc(C3=CC(=O)C[C@H](c4ccc5c(c4)OCO5)C3)ccc2c1`, the inhibition was -8.67% [at 12.3 µM].

Turning to `C[C@@H]1CN([C@@H](C)CO)C(=O)c2cccc(NC(=O)c3ccc(-c4nccs4)cc3)c2O[C@H]1CN(C)Cc1ccc(Cl)c(Cl)c1`, the inhibition was 38.1%.

On to `CCCCNC(=O)N(O)C1N(/N=C/c2ccc(N(C)C)cc2)C(=S)SC1(C)C` (centres undefined), for which the inhibition was 10.2% [at 12.3 µM].

Take `CCC(=O)N[C@H]1CC[C@@H](CC(=O)NCc2cc(F)cc(F)c2)O[C@@H]1CO`: the inhibition is -5.23%.

For the molecule `CO[C@H]1CN(C)C(=O)c2ccc(NS(C)(=O)=O)cc2OC[C@@H](C)N(C(=O)c2ccc3c(c2)OCO3)C[C@@H]1C`, the inhibition was 3.98%.

As to `C[C@H](CO)N1C[C@H](C)[C@H](CN(C)S(=O)(=O)c2cccs2)Oc2ccc(NS(=O)(=O)c3ccc(Cl)cc3)cc2CC1=O`, the inhibition is 55.2% (active).

Regarding `C[C@@H]1CCCCO[C@@H](CN(C)C(=O)C2CCCCC2)[C@H](C)CN([C@H](C)CO)C(=O)c2cc(NC(=O)Cc3ccccc3)ccc2O1`, the inhibition was -36.4%.

Regarding `CC1CCCCN1S(=O)(=O)c1ccc(S(=O)(=O)N(CC(=O)Nc2ccccc2)Cc2cccs2)cc1` (centres undefined), the inhibition was 20% [at 12.3 µM].

Take `O=S(=O)(NCc1ccccc1)c1ccc(S(=O)(=O)N2CCCC2)cc1`: the inhibition is -8.09% [at 12.3 µM].

In the case of `O=C(C[C@H]1C[C@H]2c3cc(NC(=O)Nc4ccc(C(F)(F)F)cc4)ccc3O[C@H]2[C@@H](CO)O1)NCCc1ccccc1`, the inhibition was 6.45%.

Turning to `CN(c1ccccc1)S(=O)(=O)c1ccc(C(=O)NCCc2ccccc2)cc1`, the inhibition is -11.1% [at 12.3 µM].

`COc1ccccc1-c1cnc2c(c1)C(=O)N([C@@H](C)CO)C[C@H](C)[C@H](CN(C)C(=O)c1ccncc1)O2`: the inhibition is 2.54%.

On to `O=C(C[C@H]1C=C[C@@H](NS(=O)(=O)c2ccc(F)cc2)[C@@H](CO)O1)NC1CCC1`, for which the inhibition is 11.3%.

As to `CCCN(C)C[C@@H]1Oc2cc(-c3cccc(C#N)c3)ccc2S(=O)(=O)N([C@@H](C)CO)C[C@@H]1C`, the inhibition is 1.91%.

For the molecule `Cc1ccc(S(=O)(=O)Nc2ccc3c(c2)CC(=O)N([C@H](C)CO)C[C@@H](C)[C@H](CN(C)Cc2ccc(C(F)(F)F)cc2)O3)cc1`, the inhibition is 8.6%.

On to `C[C@H]1CN([C@@H](C)CO)C(=O)c2cc(C#CC3(O)CCCC3)cnc2O[C@@H]1CN(C)C(=O)Cc1ccccc1`, for which the inhibition was 15.7%.

On to `N#Cc1ccc(C(c2nnnn2CCc2ccccc2)N2CCCCCC2)cc1` (centres undefined), for which the inhibition was 90.5% [at 12.3 µM] (active).

Take `CN(C)C(=O)C[C@H]1C[C@H]2c3cc(NC(=O)Nc4ccccc4F)ccc3O[C@H]2[C@@H](CO)O1`: the inhibition was 1.88%.

Regarding `CCCN(C)C[C@H]1OCCCC[C@@H](C)Oc2ccc(N(C)C)cc2C(=O)N([C@H](C)CO)C[C@@H]1C`, the inhibition is 0.797%.

As for `C[C@H]1CCCCO[C@@H](CN(C)C(=O)Cc2ccccc2)[C@@H](C)CN([C@@H](C)CO)C(=O)c2cc(NC(=O)c3ccccc3)ccc2O1`, the inhibition was -43.3%.

For the molecule `CCC(=O)N1C[C@H](C)[C@H](OC)CN(C)C(=O)c2cc(NC(=O)Nc3cccc(F)c3)ccc2OC[C@@H]1C`, the inhibition was -5.04%.

Consider `O=C(CN(c1cc(C(F)(F)F)ccc1Cl)S(=O)(=O)c1ccccc1)NCc1cccnc1`, for which the inhibition was 85.1% [at 12.3 µM] (active).

Consider `C[C@@H]1CCCCO[C@@H](CN(C)C(=O)Nc2ccccc2)[C@@H](C)CN([C@@H](C)CO)C(=O)c2cc(N(C)C)ccc2O1`, for which the inhibition was -2.93%.

Consider `COc1ccc2c3c([nH]c2c1)[C@H](CO)N(C(=O)c1ccccc1)CC31CN(C(=O)Nc2cccc(F)c2)C1`, for which the inhibition was 12.9%.

Turning to `CC(=O)N1C[C@@H](CO)[C@@H](N(C)C(=O)C(C)(C)C)C[C@H]1c1ccccc1Br`, the inhibition is -6.57% [at 12.3 µM].

With `C[C@@H]1CN([C@H](C)CO)C(=O)c2cc(NS(=O)(=O)c3cn(C)cn3)ccc2O[C@@H](C)CCCCO[C@H]1CN(C)C`, the inhibition was 1.08%.

Regarding `C[C@H]1CN([C@@H](C)CO)C(=O)c2ccccc2-c2ccccc2CO[C@@H]1CN(C)S(=O)(=O)c1ccc(C(F)(F)F)cc1`, the inhibition is 22.4%.

Consider `C[C@H]1CN([C@@H](C)CO)C(=O)c2ccccc2-c2ccccc2CO[C@H]1CN(C)S(=O)(=O)c1cccc(C#N)c1`, for which the inhibition was 56.8% (active).

Turning to `Cc1ccc(C(c2nnnn2CS(=O)(=O)c2ccc(C)cc2)N2CCC(C)CC2)cc1` (centres undefined), the inhibition is 53.3% [at 12.3 µM].

Turning to `Cc1noc(C)c1NC(=O)N[C@@H]1C=C[C@H](CC(=O)N2CCCCC2)O[C@H]1CO`, the inhibition was 7.13%.

Consider `CNC(=O)C[C@@H]1CC[C@@H]2[C@H](COc3ccc(NC(=O)c4cccs4)cc3C(=O)N2C)O1`, for which the inhibition is 0.696%.

Regarding `CCOC(=O)C(C)Oc1cccc2c(=O)n(CC(=O)NCCc3ccc(OC)c(OC)c3)ccc12` (centres undefined), the inhibition is 88.4% [at 12.3 µM] (active).

For the molecule `CNC(=O)C1CN(C(=O)c2cccc(S(=O)(=O)N3CCc4ccccc43)c2)c2ccccc2O1` (centres undefined), the inhibition is 60.2% [at 12.3 µM] (active).

Regarding `C[C@@H]1CN([C@@H](C)CO)C(=O)c2cc(NC(=O)Cn3cnnn3)ccc2O[C@H]1CN(C)Cc1ccc(C(F)(F)F)cc1`, the inhibition was 12.3%.

As to `C[C@@H]1CN([C@H](C)CO)C(=O)c2cccc(NS(=O)(=O)c3ccc(Cl)cc3)c2O[C@@H]1CN(C)Cc1ccc(Cl)c(Cl)c1`, the inhibition was 74.9% (active).

Turning to `COc1ccc(-n2c(C)cc(C(=O)CSc3nnc(-c4cccs4)o3)c2C)cc1`, the inhibition was 89.2% [at 12.3 µM] (active).

Take `CS(=O)(=O)N1[C@H](C#N)[C@H](c2ccc(C#CC3CCCC3)cc2)[C@H]1CO`: the inhibition was 1.54%.

As to `CCOC(=O)C1=C(CN2CCc3ccccc32)NC(=O)NC1c1cccc([N+](=O)[O-])c1` (centres undefined), the inhibition was 64.3% [at 12.3 µM] (active).

Consider `Cc1noc(C)c1C(=O)N(C)C[C@H]1OCc2ccccc2-c2c(n(C)c3ccccc23)C(=O)N([C@@H](C)CO)C[C@H]1C`, for which the inhibition is -3.54%.

On to `COc1ccc(NC(=O)Nc2ccc3c(c2)CC(=O)N([C@H](C)CO)C[C@H](C)[C@H](CN(C)S(=O)(=O)c2ccccc2)O3)cc1`, for which the inhibition is 59.1% (active).

`COc1ccc(Cl)cc1NC(=O)CN(C)C(=O)c1cc2ccccc2cc1OC`: the inhibition was 26.5% [at 12.3 µM].

`C[C@@H]1CN([C@H](C)CO)C(=O)c2cc(C#CC3CCCC3)cnc2O[C@@H]1CN(C)C(=O)C1CCC1`: the inhibition is -5.58%.

With `CCOC1=C2[C@@H](CN(S(=O)(=O)c3ccc(C)cc3)[C@H]2c2ccccc2F)[C@H]2C(=O)N(Cc3ccccc3)C(=O)[C@H]2C1`, the inhibition is 12.3% [at 12.3 µM].

With `CN1[C@@H]2c3ccc(-c4ccc(F)cc4)c(=O)n3C[C@H]1[C@H](CO)[C@H]2C(=O)NC1CCC1`, the inhibition was 0.501%.

Take `COCC(=O)N1C[C@@H](C)[C@H](OC)CN(C)C(=O)c2ccc(NC(=O)c3ccc(OC)cc3)cc2OC[C@@H]1C`: the inhibition was 58.2% (active).

On to `CN(C)CC(=O)Nc1ccc2c(c1)[C@H]1C[C@H](CC(=O)NCc3ccccc3)O[C@@H](CO)[C@H]1O2`, for which the inhibition is -29.2%.

Turning to `C[C@@H]1CN([C@H](C)CO)C(=O)c2c(c3ccccc3n2C)-c2ccccc2CO[C@H]1CN(C)C(=O)c1ccncc1`, the inhibition was 1.26%.

As to `COc1ccc(CC(N)c2csc(NC(=O)Cc3ccccc3)n2)cc1` (centres undefined), the inhibition was -13.2% [at 12.3 µM].
